Most compounds without a hit are left out; they make up all but 22% or so of the library.
CYP2C9 inh: blockers of cytochrome P450 2C9 activity – biochemical, luminescence, ADME assay, primary screen. P11712. inhibition, % at 5 µM. hit rate 20% among 96,000. CYP2C9 Supersomes, luciferin-H conversion;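 active = blocking of liver enzyme CYP2C9 beyond about 50% at 5 µM, limit read from the data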
Target sequence (P11712 whole entry, looked up): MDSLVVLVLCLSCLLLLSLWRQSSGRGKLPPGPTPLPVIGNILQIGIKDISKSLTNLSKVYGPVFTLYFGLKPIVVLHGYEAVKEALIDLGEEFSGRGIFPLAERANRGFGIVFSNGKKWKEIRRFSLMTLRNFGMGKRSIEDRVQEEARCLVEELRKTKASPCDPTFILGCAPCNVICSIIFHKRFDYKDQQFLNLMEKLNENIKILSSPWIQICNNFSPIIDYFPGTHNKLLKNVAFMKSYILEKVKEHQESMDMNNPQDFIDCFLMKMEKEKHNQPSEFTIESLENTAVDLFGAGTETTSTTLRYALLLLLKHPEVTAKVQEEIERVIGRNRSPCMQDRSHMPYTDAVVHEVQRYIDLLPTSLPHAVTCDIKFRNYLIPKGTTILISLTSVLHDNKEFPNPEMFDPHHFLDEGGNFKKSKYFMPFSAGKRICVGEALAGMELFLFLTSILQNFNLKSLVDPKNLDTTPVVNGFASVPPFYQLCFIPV
Measles CPE: compounds protecting cells from measles virus cytopathic effect, primary screen, measles RdRp inhibitor project, single point, MLSMR library, absorbance; protection (pct of control), % at 4 µM; Measles virus-infected cells, CPE protection; hit rate 1.5% among 140,000; AID 841, 2007; in the data active = protection mostly above about 24%, no sharp cut-off; inactive = mostly below about 26%
CYP2C19 activ: human CYP2C19 activators, primary screen, biochemical, luminescence. AID 1025, 2008. recombinant CYP2C19, luciferin-H EGE luminescence; hits give high values; 0 = fully inhibited enzyme, 1 = untreated enzyme. 96,000 tested, under 10 active. activation factor at 5 µM;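 active = activation factor of at least 2 at 5 µM in the primary screen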
CYP2C9 act: human CYP2C9 activators, primary screen, biochemical, luminescence. recombinant CYP2C9, luciferin-H conversion; hits give high values; factor 1 = untreated enzyme, 0 = blocked. activation factor at 5 µM. hit rate 1.4% among 96,000. AID 1024, 2008;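 active = activation factor of 2 or more for CYP2C9 at a 5 µM dose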
CYP2C19 inhib: blockers of cytochrome P450 2C19 activity – biochemical, luminescence, ADME assay, primary screen; P33261; CYP2C19 Supersomes, luciferin-H EGE luminescence, 30 min; inhibition, % at 5 µM; hit rate 21% among 96,000; AID 778, 2007;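 active = CYP2C19 inhibition above a set limit at 5 µM in the primary screen, cut at about 50% in these data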
Hits are given with their value; n = inactive; x = not tested or not shown.

SMILES	CYP2C9 inh	Measles CPE	CYP2C19 activ	CYP2C9 act	CYP2C19 inhib
COc1ccc(OCC(=O)c2c(O)c3ccccc3oc2=O)cc1	78.1	n	n	n	n
S=c1[nH]nc(-c2ccncc2)n1/N=C/c1cccc2ccccc12	x	29	x	x	x
CC(C)COC(=O)C1[C@H]2C(=O)N(Cc3cccs3)C[C@]23C=C[C@H]1O3 (some centres not stated)	n	n	n	n	n
CCN1CCN(C(c2ccccn2)c2c(NC(=O)c3ccccc3)sc(C)c2C)CC1 (configuration not stated)	n	n	n	n	n
O=C(/C=C\Nc1ccc2c(c1)OCO2)c1ccccn1	n	n	n	n	57.1
COc1cccc(-c2nnc(SCc3ccccn3)n2C)c1	n	n	n	n	n
CCc1ccc(NC(=O)CSc2nnc(SCC(=O)Nc3ccc(CC)cc3)n2N)cc1	62	n	n	n	n
O=C(CSc1nc2ccccc2c(=O)[nH]1)NCc1ccc(Cl)cc1	51	n	n	n	n
COc1ccc(OC)c(C2SCCN2S(C)(=O)=O)c1 (configuration not stated)	n	n	n	n	n
O=C1CCC([N+](=O)[O-])C(c2ccc(Br)cc2)N1 (configuration not stated)	x	n	x	x	x
Cc1ccc(C(=O)CNc2ccc(Br)cc2)cc1	n	n	n	n	75.4
O=c1[nH]n(-c2ccc(Cl)cc2)c(=O)c(Cl)c1Cl	n	n	n	n	n
COC(=O)c1cc(COc2ccc3c4c(c(=O)oc3c2)CCC4)c(C)o1	n	n	n	n	n
Fc1ccc(NC(=S)N2CCCC2)cc1Cl	x	n	x	x	x
CCC(=O)N1CCCc2cc(S(=O)(=O)N3CCN(c4ccccc4F)CC3)ccc21	100	n	n	n	96
COc1ccc(OC)c(C(=O)CN2CCN(S(=O)(=O)c3ccc(Br)cc3)CC2)c1	58.5	n	n	n	83.3
O=C(CSc1ccc(Cl)cc1)Nc1cccc(-c2nc3ncccc3o2)c1	51.1	n	n	n	n
O=C(c1cccc(-n2cnnn2)c1)N1CCOCC1	n	n	n	n	n
COc1ccc(C(=O)NCC(=O)OCC(=O)N2CC(C)CC(C)C2)cc1 (configuration not stated)	66	n	n	n	n
CN(C)c1ccc(CNc2ccc3c(c2)ncn3C)cc1	n	n	n	n	70
COc1cc(OC)cc(C(=O)Nc2ccccc2NC(C)=O)c1	n	n	n	n	n
O=C(NC(=S)Nc1ccc2[nH]ncc2c1)c1ccccc1	95	n	n	n	99
Cc1cc(/C=N/n2cnnc2)c(O)c([N+](=O)[O-])c1	x	n	x	x	x
O=S(=O)(N/N=C/c1ccccc1OCc1ccc(Cl)cc1)c1ccccc1	x	n	x	x	x
COc1cc(OC)cc(C(=O)NC(=S)Nc2cccnc2)c1	78	n	n	n	76
SMILES	CYP2C9 inh	Measles CPE	CYP2C19 activ	CYP2C9 act	CYP2C19 inhib
O=S(=O)(Nc1ncccc1O)c1ccc(Cl)cc1	n	n	n	n	86.0
CSc1nc2nc(C(F)(F)F)cc(-c3ccccc3)n2n1	62	n	n	n	n
CC(NC(=O)c1ccccc1Cl)C1COc2ccccc2O1 (configuration not stated)	x	n	x	x	x
Cc1cc(N2CCN(c3ccccc3)CC2)n2c(n1)nc1ccccc12	67	n	n	n	n
O=C(O)c1c2c(nc3ccc(F)cc13)CCC2	x	n	x	x	x
CCn1c(SCC(=O)c2cc(C)n(C)c2C)nnc1-c1ccccc1	n	n	n	n	100.2
CC1CCN(c2ccc(N3C(=O)C4CCCCC4C3=O)cc2[N+](=O)[O-])CC1 (configuration not stated)	x	48	x	x	x
Cc1ccc(O)c(-c2cc3ccccc3[nH]2)c1	80	n	n	n	54
Cc1cc(/C=C2/NC(=O)N(c3ccccc3)C2=O)c(C)n1C(C)C	x	55	x	x	x
O=C(CSCc1cnn(-c2ccccc2)c1-n1cccc1)NCc1ccc2c(c1)OCO2	x	n	x	x	x
COc1ccccc1-c1cc(C(=O)N/N=C/C=C/c2ccccc2[N+](=O)[O-])c2ccccc2n1	66	n	n	n	n
Cc1ccc(-c2cc(C(F)F)n3ncc(C(=O)Nc4c(C)nn(Cc5c(Cl)cccc5Cl)c4C)c3n2)cc1	91	n	n	n	n
C=CCOc1c(Br)cc(CNc2ccc(NC(=O)C(C)C)c(OC)c2)cc1OCC	x	n	x	x	x
Cc1ccc2oc3c(c(=O)c2c1)C(c1cccs1)N(CCCN(C)C)C3=O (configuration not stated)	n	x	n	n	n
CC(C)NC(=O)C12CC3CC(C1)CC(n1cnc(Cl)n1)(C3)C2	n	n	n	n	n
CCOC(=O)NC(c1ccc(C(C)C)cc1)C(Cl)(Cl)Cl (configuration not stated)	x	n	x	x	x
O=C(NC1CC1)C1CCN(c2ccc(S(=O)(=O)N3CCOCC3)cc2)CC1	74.4	n	n	n	n
CCCOc1c(Br)cc(C2C3=C(CCCC3=O)N(C)C3=C2C(=O)CCC3)cc1OC	x	n	x	x	x
Cc1cc(C)n(-c2nnc3n2N=C(c2ccccc2)CS3)n1	n	n	n	n	51.0
CCOC(=O)c1nnn(-c2nonc2N)c1-c1ccc(C)cc1	n	n	n	n	n
Cc1ccc(N2C(=O)[C@@H]3[C@H](C2=O)C2c4ccccc4C=CN2[C@@H]3C(=O)c2ccco2)cc1 (some centres not stated)	n	n	n	n	n
CCc1ccccc1NC(=O)Cn1nc(C(F)(F)F)c2c1CCC2	x	n	x	x	x
COc1ccccc1N1CCN(S(=O)(=O)CC23CCC(CC2=O)C3(C)C)CC1 (configuration not stated)	n	n	n	n	60
CC(=O)N(C)C1=C(O)c2ccccc2C(=O)C1=O	n	39	n	n	n
O=C(Nc1cccnc1)C1CC(c2ccccc2O)=NO1 (configuration not stated)	51	n	n	n	80
SMILES	CYP2C9 inh	Measles CPE	CYP2C19 activ	CYP2C9 act	CYP2C19 inhib
Cc1ccc(/C(O)=C2\C(=O)C(=O)N(Cc3cccnc3)C2c2ccccc2[N+](=O)[O-])cc1 (configuration not stated)	x	n	x	x	x
CCN1CCN(C(=O)C2(NC(=O)Nc3ccccc3Cl)CCCCC2)CC1	x	48.9	x	x	x
CCOC(=O)c1ccc2c(c1)nc(COc1ccc3ccccc3c1)n2CC	n	n	n	n	n
Cn1c2ccccc2c2c(C(=O)O)cn(C3CCCC3)c(=O)c21	n	n	n	n	n
CCc1ccc(C(=O)CN2CCSC2=N)cc1	x	n	x	x	x
CCCCN(CCCC)C(=S)NC(=O)c1ccccc1Cl	x	n	x	x	x
CC(OCCN1CCCC1)(c1ccc(F)cc1)c1ccc(F)cc1	x	n	x	x	x
